Sampled rows, rich in hits. Any-hit rate of the full collection: about 5.1%.
RAM network inh: inhibitors of the yeast RAM network, primary screen, dse1pr::URA3 reporter, 5-FOA selection | inhibition, % at 50 µM | S. cerevisiae dse1pr::URA3 reporter, 5-FOA growth OD615, 2 d; analog-sensitive cbk1-as2 kinase mutant strain | 190,000 compounds, 1.8% hits;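 active means inhibition above a set limit, 3 SD over mean compound inhibition, cut at about 8.4% in these data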;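 further: inhibition rescues growth on 5-FOA so higher OD means more RAM inhibition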
S1P3 antag-1: S1P3 receptor antagonists, primary screen, cell-based; Sphingosine 1-phosphate receptor 3 (Homo sapiens), Q99500; inhibition, % at 4.98 µM; CHO S1P3 NFAT-BLA reporter, FRET fluorescence, antagonist mode; 170,000 compounds, 0.27% hits; AID 485, 2006;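 active means inhibition above the plate cutoff, the mean inhibition of test wells on that plate plus 3 SD, cut at about 28% in these data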;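 further: cells challenged with S1P at its EC80 of 0.8 µM; blue over green emission ratio from cleaved BLA substrate after 4 h stimulation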
Target sequence (Q99500 whole entry, looked up): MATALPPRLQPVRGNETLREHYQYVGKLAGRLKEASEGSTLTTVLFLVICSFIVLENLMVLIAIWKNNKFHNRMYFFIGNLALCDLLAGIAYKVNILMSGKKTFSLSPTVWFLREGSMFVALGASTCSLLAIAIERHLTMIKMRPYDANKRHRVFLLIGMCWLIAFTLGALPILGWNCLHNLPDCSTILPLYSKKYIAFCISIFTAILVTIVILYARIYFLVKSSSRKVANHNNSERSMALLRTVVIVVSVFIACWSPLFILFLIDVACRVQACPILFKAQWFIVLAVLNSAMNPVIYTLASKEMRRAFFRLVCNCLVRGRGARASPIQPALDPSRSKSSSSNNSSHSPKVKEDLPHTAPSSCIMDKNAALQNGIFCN
Cl transport mod: KCC2 cotransporter modulators, thallium flux, primary screen, cell-based, HEK293 KCC2, FluoZin-2 fluorescence, MLSMR. Solute carrier family 12 member 5 (Homo sapiens), Q9H2X9. B-score of Tl+ flux slope (higher = more flux/activation; lower = inhibition) at 10 µM. AID 1456, 2008. KCC2 cells, thallium flux FluoZin-2 fluorescence. 190,000 compounds, 2.2% hits;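 active means thallium flux slope and its plate-corrected score both differing from the plate sample mean at a set confidence after two filtering rounds, in either direction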;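 further: slope of fluorescence scaled to starting intensity during 10 to 20 s after thallium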
S1P4 agonist: S1P4 receptor agonists, primary screen, cell-based; AID 1509, 2009; 220,000 compounds, 0.35% hits; activation, % at 4.98 µM; S1P4-expressing cell line, agonist reporter assay; in the data active means activation above about 11%
S1P4 antag: S1P4 receptor antagonists, primary screen, cell-based | inhibition, % at 4.98 µM | S1P4-expressing cells, antagonist mode, reporter read-out | Sphingosine 1-phosphate receptor 4 (Homo sapiens), O95977 | 220,000 compounds, 0.26% hits; in the data active means inhibition above about 29%
ROMK mod: ROMK potassium channel modulators, primary screen, cell-based, thallium flux, MLSMR library | Tet-inducible ROMK, thallium flux fluorescence; actives lie on both sides | B-score at 10 µM | 130,000 compounds, 2% hits | AID 1918, 2009;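 active means signal ratio slope over the read window, or its plate-corrected B-score, at least 3 SD from the plate mean, either direction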;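 further: B-score of the F/F0 ratio slope over 7 to 12 s after thallium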
S1P3 antag-2: S1P3 receptor antagonists, retest, confirmation, cell-based; 240 compounds, 30% hits; CHO S1P3 NFAT-BLA reporter, FRET, antagonist mode; shares compounds with S1P3 antag-1; AID 1429, 2008; inhibition, % at 4.98 µM;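 active means inhibition above the hit threshold that was computed for the earlier primary screen, cut at about 30% in these data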
Each line names hits and unclear results; the compound was inactive in the other large screens (follow-up assays come after a bar, where shown); ! = a repeat was not active.

CCOn1c(=O)c(-c2cccs2)[n+]([O-])c2ccccc21	Cl transport mod 3.78 (no result: S1P3 antag-1, ROMK mod)
CC(C)=CC(O)C/C(C)=C/COc1ccc2ccc(=O)oc2c1 (centres undefined)	none (no result: RAM network inh, S1P3 antag-1, S1P4 agonist, S1P4 antag, ROMK mod)
O=S(=O)(Nc1ncccn1)c1ccc(NC(=S)Nc2cccc(Cl)c2)cc1	none (no result: RAM network inh, ROMK mod)
C1=C(CCNc2ncnc3c2[nH]c2ccccc23)CCCC1	S1P3 antag-1 41 | S1P3 antag-2 inactive
CCC(C)(C)C1CCc2c(sc(N)c2C(N)=O)C1 (centres undefined)	S1P3 antag-1 38 | S1P3 antag-2 inactive
Cc1ccc2c(c1)nc(-n1nc(C)cc1C)c1nnnn12	none (no result: ROMK mod)
COc1cc(/C=C2\SC(=O)N(c3ccc(O)cc3)C2=O)cc(OC)c1OC	S1P3 antag-1 31 (no result: RAM network inh, ROMK mod) | S1P3 antag-2 inactive
COCCCNC(=O)[C@H](CSCc1ccccc1)N1Cc2ccccc2C1=O	none (no result: RAM network inh, ROMK mod)
Cc1ccccc1NC(=O)c1ccc(N/N=C/c2ccccc2O)c([N+](=O)[O-])c1	RAM network inh 8.7 (no result: S1P3 antag-1)
COc1ccc(CCCC(=O)N/N=C/c2ccccc2OC)cc1	none (no result: ROMK mod)
COC(C/C=C\[C@@H](O)COCc1ccccc1)OC	none (no result: RAM network inh, S1P3 antag-1, S1P4 agonist, S1P4 antag, ROMK mod)
O=C(Cn1nc(-c2ccc(Cl)cc2)ccc1=O)NCc1ccc2c(c1)OCO2	none (no result: S1P3 antag-1, ROMK mod)
S=c1[nH]ccn1-c1ccccc1Cl	S1P3 antag-1 73! (no result: RAM network inh) | S1P3 antag-2 inactive
O=C(Nc1ccc(Br)cc1)C(c1ccccc1)c1ccccc1	S1P3 antag-1 57 | S1P3 antag-2 69
COc1ccc(NC(C)c2cc(Cl)ccc2O)cc1 (centres undefined)	S1P3 antag-1 63 (no result: ROMK mod)
O=C(NNC(=S)NCc1ccc(Cl)cc1)c1ccc2c(c1)OCO2	none
CCOC(=O)C1CCCN(S(=O)(=O)c2ccc(S(=O)(=O)N(CC)CC)cc2)C1 (centres undefined)	S1P3 antag-1 48 | S1P3 antag-2 inactive
Cc1oc(-c2ccccc2)cc1C(=O)Nc1cccc(/C=C\C(=O)O)c1	RAM network inh 8.5
CC(=O)OCCN(C)c1cc(SC(C)C)c2nonc2c1[N+](=O)[O-]	none
Cc1nn(C)c(C)c1CN(Cc1nc(CCC(C)C)no1)C(C)C	S1P3 antag-1 32 | S1P3 antag-2 inactive
c1ccc(C2=NNC(=NCc3ccc4c(c3)OCO4)SC2)cc1	RAM network inh 9.0 (no result: ROMK mod)
CSCCC(NC(=O)c1ccccc1)C(=O)N/N=C(\C)c1ccccc1 (centres undefined)	none (no result: ROMK mod)
Cc1cc([N+](=O)[O-])c2[nH]c(C(=O)N/N=C/c3ccccc3C(=O)O)c(-c3ccccc3)c2c1	RAM network inh 8.7 (no result: S1P3 antag-1, ROMK mod)
O=C1S/C(=C/c2ccccc2)C(=O)N1CC(O)Cn1c2ccccc2c2ccccc21 (centres undefined)	S1P3 antag-1 40 (no result: ROMK mod) | S1P3 antag-2 inactive
CCOC(=O)N1CCC(N(CCN(C)C)C(=S)Nc2cc(Cl)cc(Cl)c2)CC1	S1P3 antag-1 29 | S1P3 antag-2 inactive
O=C(Nc1ccc(F)cc1F)c1c(C(F)(F)F)ccnc1Oc1ccc(Cl)cc1	S1P3 antag-1 44 (no result: RAM network inh, ROMK mod) | S1P3 antag-2 55
Cc1ccc(NC(=O)C(C)c2ccc([N+](=O)[O-])cc2)cc1Cl (centres undefined)	S1P3 antag-1 49 (no result: ROMK mod) | S1P3 antag-2 48
COc1ccc2c(=O)cc(-c3ccccc3F)oc2c1	none (no result: RAM network inh, ROMK mod)
COc1ccc(CCNc2ncnc3sccc23)cc1OC	S1P3 antag-1 49 | S1P3 antag-2 inactive
O=C(Nc1ccccc1)c1nc2ccccc2s1	none
Cc1nonc1CC(=O)N1CCCC(C(=O)c2cccc(C(F)(F)F)c2)C1 (centres undefined)	none (no result: Cl transport mod)
CC1(C)CC(=S)Nc2ccccc2S1	Cl transport mod 4.7 (no result: S1P3 antag-1)
COC(C[C@@H](O)[C@@H](C)[C@H](O)COCc1ccccc1)OC	none (no result: RAM network inh, S1P3 antag-1, S1P4 agonist, S1P4 antag, ROMK mod)
CC(C)NC(=O)NC(=O)COc1ccc(Br)cc1Br	none
CC(=O)c1ccc(N2Cc3ccccc3C3(CCOCC3)C2=N)cc1	none
Cc1ccc(Nc2nc(-c3cccnc3)nc3ccccc23)cc1	S1P3 antag-1 35 (no result: RAM network inh, ROMK mod) | S1P3 antag-2 inactive
CCCCCCCCCn1ccc(=N)cc1	S1P3 antag-1 30 (no result: RAM network inh) | S1P3 antag-2 inactive
COc1ccc2c(c1)O[C@H](c1ccc3c(c1)OCO3)[C@@H](O)C2=O	none
CCCC(C)NC(=O)c1ccc(OCc2ccc(Cl)cc2)c(OC)c1 (centres undefined)	none (no result: ROMK mod)
O=C(CSc1nc2ccccc2[nH]1)Nc1cccc(S(=O)(=O)N2CCOCC2)c1	none
CC(C)CNC(=O)c1cccc(NC(=O)Cc2ccc(Br)cc2)c1	S1P3 antag-1 30 (no result: ROMK mod) | S1P3 antag-2 inactive
CCOC(=O)C1=C(CC)Nc2ccccc2N/C1=N\S(=O)(=O)c1ccc2ccccc2c1	none
CC(C)(C)C1CCC(=NOC(=O)c2ccc(F)cc2)CC1 (centres undefined)	none
Cc1cccc(C2(c3cccc(C)c3)CC2C(=O)Nc2ccc([N+](=O)[O-])cc2O)c1 (centres undefined)	S1P3 antag-1 76 (no result: ROMK mod) | S1P3 antag-2 73
CCN=C1SC(CC(=O)NCCc2ccc(OC)cc2)C(=O)N1CC (centres undefined)	none (no result: S1P3 antag-1)
CCCn1c(O)c(N=NC(=O)c2cccnc2)c2cc(Br)ccc21	none (no result: RAM network inh, ROMK mod)
CCCN(CCC)C(=O)c1cc([N+](=O)[O-])cc2c1-c1ccc([N+](=O)[O-])cc1C2=C(C#N)C#N	none (no result: RAM network inh, ROMK mod)
Cc1ccc(S(=O)(=O)NCCc2nnc3ccc(SCC(=O)Nc4nc5ccccc5s4)nn23)cc1	RAM network inh 10, S1P3 antag-1 28 | S1P3 antag-2 inactive
Cc1ccc(OCc2nnc(SCC(N)=O)n2N)cc1	none
N#Cc1c(NC(=O)/C=C/c2ccco2)sc2c1CCCC2	S1P3 antag-1 29 (no result: ROMK mod) | S1P3 antag-2 29
COc1cc(CCCN2C(N)=NC[C@@H]2Cc2ccccc2)cc(OC)c1OC	none (no result: RAM network inh, S1P3 antag-1, S1P4 agonist, S1P4 antag, ROMK mod)
NS(=O)(=O)c1ccc(N/N=C/c2ccccc2C(=O)O)c([N+](=O)[O-])c1	none
COCCn1c(COc2ccc(Cl)cc2)nnc1SCC(N)=O	S1P3 antag-1 62 (no result: ROMK mod)
O=[N+]([O-])c1ccc(Nc2nc(NC3CCCCC3)nc(N3CCCC3)n2)cc1	none (no result: ROMK mod)
CC12CCC(C(=O)NCc3ccc4c(c3)OCO4)(C(=O)C1=O)C2(C)C (centres undefined)	none (no result: S1P3 antag-1, Cl transport mod)
